# Experimental data reported in PubChem BioAssay AID1220 (Sanford-Burnham Center for Chemical Genomics, 2008).
# About 1,300 (0.68%) of roughly 190,000 compounds were called active. No stated cut-off is given here; in the data, active means inhibition above about 50%; inactive means the rest. The full list was thinned out, with actives kept by preference.
# Target: Mannose-6-phosphate isomerase (Homo sapiens) (UniProt P34949)
# Experiment: MPI inhibition at elevated mannose 6-phosphate – biochemical, fluorescence intensity, high mannose 6-phosphate, primary screen (AID 1220)
# Conditions: recombinant PMI enzyme, coupled fluorescence intensity; at 20 µM; stronger effect = higher value
# Sequence of Mannose-6-phosphate isomerase (Homo sapiens) (P34949 whole entry, looked up): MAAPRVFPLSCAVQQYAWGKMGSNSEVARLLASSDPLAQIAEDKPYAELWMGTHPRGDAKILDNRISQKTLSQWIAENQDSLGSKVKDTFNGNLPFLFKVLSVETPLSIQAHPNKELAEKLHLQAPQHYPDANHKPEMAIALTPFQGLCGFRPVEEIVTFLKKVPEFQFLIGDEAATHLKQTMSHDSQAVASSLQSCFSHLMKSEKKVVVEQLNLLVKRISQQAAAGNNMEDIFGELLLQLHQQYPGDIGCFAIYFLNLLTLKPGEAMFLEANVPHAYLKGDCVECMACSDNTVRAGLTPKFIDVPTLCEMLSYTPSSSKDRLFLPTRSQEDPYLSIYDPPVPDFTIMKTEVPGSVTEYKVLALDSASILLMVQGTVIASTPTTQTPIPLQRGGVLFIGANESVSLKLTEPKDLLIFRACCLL
row,SMILES,inhibition
1,Oc1ccc(N=Nc2c(O)ccc3ccccc23)cc1,20.8% (inactive)
2,O=C(CSc1nnnn1CCCO)Nc1ccc2c(c1)OCO2,-12.3% (inactive)
3,Cc1ccccc1C(=O)Nc1ccc2c(C#N)c3nc4ccccc4nc3n2c1,6.1% (inactive)
4,S=C(NCCc1ccccc1)Nc1cccc2cnccc12,57.3% (active)
5,Cc1cc(C)nc(N(C#N)S(=O)(=O)c2ccc(Br)cc2)n1,-3.3% (inactive)
6,COc1ccc(NC2=C(Cl)C(=O)N(CCc3ccccc3)C2=O)cc1,4.8% (inactive)
7,Clc1ccc(Cn2cccn2)cn1,10.3% (inactive)
8,CCc1nnc(NC(=O)CSc2nnc3c(C)cc4c(C)ccc(C)c4n23)s1,2.3% (inactive)
9,CC(C)OCCCNC(=O)c1ccc(N(C)S(C)(=O)=O)cc1,6.8% (inactive)
10,CCN(CC)S(=O)(=O)c1cccc(C(=O)N/N=C/c2ccc(OC)c(O)c2)c1,6.1% (inactive)
11,CCOC(=O)c1ccc(N2C(=O)CC(N3CCOCC3)C2=O)cc1 (stereo unspecified),-0.3% (inactive)
12,COc1ccc(NC(=O)c2cc(OC)c(OC)c(OC)c2)cn1,8.4% (inactive)
13,CN1CCN(Cc2c(O)ccc3cc(Br)ccc23)CC1,64.6% (active)
14,CCC(=O)NC(NC(=S)Nc1cccc2cccnc12)C(Cl)(Cl)Cl (stereo unspecified),37.8% (inactive)
15,CCC(=O)NC(c1ccc(OC)c(OC)c1)c1cc(Cl)c2cccnc2c1O (stereo unspecified),41.1% (inactive)
16,C=CCn1c(NC(=O)c2ccc(Br)o2)c(S(=O)(=O)c2ccccc2)c2nc3ccccc3nc21,50.8% (active)
17,O=C(c1ccc(S(=O)(=O)N2CCCCC2)cc1)N1CCc2ccccc2C1,11.9% (inactive)
18,O=C(c1ccc(Cl)cc1)c1c[nH]c(C(=O)NNc2cccc(Cl)n2)c1,4.5% (inactive)
19,COC(=O)C1=C(C)N(CCc2ccc(OC)c(OC)c2)C(=O)/C1=C\N(C)C,-13.2% (inactive)
20,CC(C)(Cl)C1Cc2cc3ccc(=O)oc3cc2O1 (stereo unspecified),-9.9% (inactive)
21,CC1CN(c2nc3ccccc3cc2-c2ccccc2)CC(C)O1 (stereo unspecified),5.7% (inactive)
22,CC(=O)NC1(C2CCCCC2=O)CCCCC1 (stereo unspecified),4.2% (inactive)
23,COc1ccc2nc(NC(=O)c3ccc(-c4cccc([N+](=O)[O-])c4)o3)sc2c1,-5.7% (inactive)
24,O=C(Cn1nc(C(F)(F)F)c2c1CCC2)NCc1ccc(Cl)cc1,-8.7% (inactive)
25,CCn1cnc2cc(NCc3nc4ccccc4n3Cc3ccccc3)ccc21,50.6% (active)
26,ONc1cccnc1-n1nc(C(F)(F)F)cc1C(F)(F)F,67.9% (active)

row,SMILES,inhibition
1,CCOc1cc(/C=C2/C(=O)N(c3ccccc3)N=C2C)ccc1OC(=O)c1ccco1,43.2% (inactive)
2,CC(C)OCCCNc1ncc2c(n1)CC(c1ccccc1)CC2=O (stereo unspecified),53.2% (active)
3,CN(C)S(=O)(=O)c1cccc(NC(=S)Nc2cc(Cl)cc(Cl)c2)c1,-6.4% (inactive)
4,COc1ccc(CCn2nnnc2C(CC(C)C)N2CCN(c3ncccn3)CC2)cc1OC (stereo unspecified),7.5% (inactive)
5,O=C(CN(C(=O)CNS(=O)(=O)c1ccccc1)c1ccc2c(c1)OCCO2)NCc1ccco1,-2.1% (inactive)
6,CCOc1ccccc1-n1cnc2cc(C(=O)NCc3ccco3)ccc21,-4.7% (inactive)
7,O=C(Cn1nc(CNc2ccc(Cl)cc2)[n+]2c1CCCCC2)c1ccc(Br)cc1,9.2% (inactive)
8,COc1cc2c(=O)c(-c3ccc(O)cc3)coc2cc1OC1OC(CO)C(O)C(O)C1O (stereo unspecified),12.9% (inactive)
9,Cc1cc(NC(=O)C23CC4CC(C2)CC(n2cnc([N+](=O)[O-])n2)(C4)C3)no1,11.1% (inactive)
10,COc1ccc(C(=O)/C=C/c2ccccc2)c(O)c1,5.8% (inactive)
11,COc1ccc(-n2cc(CNCC3CCOCC3)c(-c3cccc(F)c3)n2)cc1,4.6% (inactive)
12,COc1ccc(NC(=O)C(c2cc3c(cc2[N+](=O)[O-])OCO3)N(C)C)cc1 (stereo unspecified),55.6% (active)
13,CC(=O)N1CCN(CC(=O)Nc2cc(S(=O)(=O)N3CCOCC3)ccc2C)CC1,2% (inactive)
14,CCCc1cc(C(=O)Cc2ccc(C(=O)OCC)o2)c(O)cc1O,-51.6% (inactive)
15,N#Cc1cc2c(nc1SC1CC(=O)N(c3ccccc3)C1=O)CCC2 (stereo unspecified),35.2% (inactive)
16,O=S(=O)(Nc1ccc(N2CCCCC2)cc1)c1ccccc1,0.6% (inactive)
17,COc1ccc(CC(=O)NCc2n[nH]c(=S)n2-c2ccccc2)cc1,-0.6% (inactive)
18,COc1cc(C)c(NC(=S)Nc2cccc(Cl)c2)cc1OC,24.5% (inactive)
19,O=C(NCc1ccccc1)Nc1cccn(Cc2c(F)cccc2Cl)c1=O,53.7% (active)
20,COC(=O)C1=C(C)N(c2ccc(OC)c(OC)c2)C(=O)C1,-12.5% (inactive)
21,COc1ccc(/C=N/Nc2cc(N3CCCC3)nc(N3CCCC3)n2)cc1,49% (inactive)
22,Cc1cccc(NS(=O)(=O)c2ccc(Br)s2)n1,-4.4% (inactive)
23,COc1cc(CN2CCC(C(=O)NC3CCCC3)CC2)cc(OC)c1O,63.9% (active)
24,CCOC(=O)c1c(C)[n+]([O-])c2ccc3c(non3O)c12,10.7% (inactive)
25,Clc1cccc(CN2COc3c(cc(Cl)c4cccnc34)C2)c1,51.8% (active)
26,Cc1cc(C)cc(NC(=S)Nc2cccc3cnccc23)c1,59.3% (active)

row,SMILES,inhibition
1,COc1ccc(C(=O)N2CCN(Cc3cc(OC)c(O)c(OC)c3)CC2)cc1OC,61.1% (active)
2,COC(=O)C1=C(C)N(CCc2ccc(OC)c(OC)c2)C(=O)C1,-10.6% (inactive)
3,COCCNC(=O)/C(C#N)=C/c1cc(Br)c(O)c(OC)c1,15.5% (inactive)
4,O=C(COC(=O)c1ccccc1[N+](=O)[O-])c1ccc(C2CCCCC2)cc1,-0.8% (inactive)
5,O=C(O)c1cn(Cc2cccnc2)c(=O)c2ccccc12,1.5% (inactive)
6,COC(=O)C1=C(C)N(Cc2ccco2)C(=O)/C1=C\c1ccc(N(C)C)cc1,19.7% (inactive)
7,CCc1ccccc1OCc1nc2ccc(S(=O)(=O)N3CCOCC3)cc2[nH]1,9.5% (inactive)
8,N#Cc1c(NC(=O)c2ccccc2Cl)n(Cc2ccccc2)c2nc3ccccc3nc12,32.7% (inactive)
9,Cc1nc2ccc(NC(=S)N3CCC(C)CC3)cc2nc1C,55.4% (active)
10,COc1cc(/C=C(\C#N)c2nc3ccc(C)cc3[nH]2)cc([N+](=O)[O-])c1O,64.5% (active)
11,CCc1ccc(S(=O)(=O)/N=C2/C=C(Sc3ncn[nH]3)C(=O)c3ccccc32)cc1,90.6% (active)
12,COc1ccc(O)c(CNc2ccccc2F)c1,17.2% (inactive)
13,Cc1cc(C)c(S(=O)(=O)Nc2cccc3nsnc23)c(C)c1,19.4% (inactive)
14,Cc1ccc(NC(=O)C(=O)NCCN2CCN(C(=S)Nc3ccccc3)CC2)cc1,-0.2% (inactive)
15,Cc1cc(C)c(NC(=O)CS)c(Cl)c1,-11.6% (inactive)
16,CC1CN(C)C(C)C/C1=N/Oc1ccccc1[N+](=O)[O-] (stereo unspecified),42.3% (inactive)
17,CCc1ccc(N=c2c([N+](=O)[O-])nn(-c3ccccc3)n2O)cc1,2.1% (inactive)
18,CC1(C)CC(=O)C(C=Nc2ccc3[nH]ncc3c2)=C(O)C1,38.6% (inactive)
19,Cc1cccc(C(C)C)c1NC(=O)C1CN(S(=O)(=O)c2ccccc2)CCN1S(=O)(=O)c1ccccc1 (stereo unspecified),1.2% (inactive)
20,CCOC(=O)c1cc2cc3ccccc3cc2[nH]1,53.2% (active)
21,CC(C)CC(N=Cc1c(O)c2ccccc2oc1=O)C(=O)O (stereo unspecified),-10.2% (inactive)
22,COc1ccc(-c2nnn(CC(=O)N(CCCN3CCOCC3)C(C(=O)NC3CCCC3)c3ccco3)n2)cc1 (stereo unspecified),8.7% (inactive)
23,COC(=O)C1=C(C)N(Cc2ccc(C)cc2)C(=O)/C1=C\c1cc(OC)c(OC)c(OC)c1,23.1% (inactive)
24,O=C(Cc1csc(N2CCOCC2)n1)N/N=C/c1cccc(O)c1,6.6% (inactive)
25,Clc1ccc(CCNc2nc3ccccc3s2)cc1,1.2% (inactive)
26,CCN1CC=C2C(C#N)=C(N)C(C#N)(C#N)C(CCc3ccccc3)C2C1 (stereo unspecified),52.5% (active)

row,SMILES,inhibition
1,CCN1C(=O)/C(=C/c2ccc(C)o2)N(C)C1=S,28% (inactive)
2,Cc1cccc(C)c1OCC(=O)Nc1nnc(C2CCCO2)s1 (stereo unspecified),53.1% (active)
3,Cc1ccc(C2NC(=O)NC(O)(C(F)(F)F)C2C(=O)c2ccccc2)o1 (stereo unspecified),-19.5% (inactive)
4,CCOc1ccc(NC(c2ccccn2)c2oc(CO)cc(=O)c2O)cc1 (stereo unspecified),51.1% (active)
5,O=C(Nc1ccccc1OC(F)F)c1ccccc1,9.2% (inactive)
6,COc1cc(/C=N/NC(N)=O)ccc1OC(=O)c1ccco1,3.7% (inactive)
7,Cc1c(NC(=O)COc2cccc3c2OC(C)(C)C3)c(=O)n(-c2ccccc2)n1C,-6.1% (inactive)
8,CC1CCCCN1C(=O)C12CCC(C)(C(=O)C1)C2(C)C (stereo unspecified),48.1% (inactive)
9,Cc1ccc(-c2nc(N)sc2-c2ccc(C)cc2)cc1,13.6% (inactive)
10,CCCC(=O)NC(c1ccc(OC)c(OC)c1)c1c(O)ccc2ccccc12 (stereo unspecified),23.2% (inactive)
11,Cc1c(C(N)=O)sc2ncn(CC(=O)NCCc3ccccc3)c(=O)c12,-8.4% (inactive)
12,CC(C)CCN(C(=O)CNC(=O)c1cccs1)C(C(=O)NC1CCCC1)c1ccncc1 (stereo unspecified),-1.9% (inactive)
13,O=C1/C(=C\c2ccco2)CCC/C1=C\c1ccco1,-57.2% (inactive)
14,CCCc1nc(SCC(=O)c2ccc(OC)cc2)c2c(=O)n(C)c(=O)n(C)c2n1,-2.5% (inactive)
15,O=C(Nc1cccc2ccccc12)N1CCN(c2ccccc2)CC1,15.4% (inactive)
16,CC(=O)Nc1c(NC(=O)CC#N)[nH]c2c(c1=O)c(=O)n(C)c(=O)n2C,15.1% (inactive)
17,CCOC(=O)c1nn(-c2ccc(OC)cc2)c(=O)c2c(N)scc12,27.4% (inactive)
18,C=CCC1(O)C(=O)N2C(=C1C(=O)N1CCOCC1)c1ccccc1CC2(C)C (stereo unspecified),-1.7% (inactive)
19,COc1ccccc1C(=O)Nc1nc(N)n(-c2ccccc2)n1,-3.7% (inactive)
20,CCOC(=O)N1CCN(c2cc(NCCC(=O)O)c3c4c(onc24)-c2ccccc2C3=O)CC1,-2.8% (inactive)
21,CCCS(=O)(=O)c1c(S(=O)(=O)CCC)c2ccc(C(N)=O)cn2c1C(=O)c1ccc(OC)cc1,14% (inactive)
22,COc1ccccc1NC(=O)C/C(N)=N/O,-9.6% (inactive)
23,CC(C)CNC(=S)N(Cc1ccco1)Cc1cc2cc3c(cc2[nH]c1=O)OCCO3,12.4% (inactive)
